Screening data as filed in PubChem BioAssay.
Pin1 inhibitor: inhibitors of human Pin1. Q13526. Pin1 FP peptide displacement, HiFluor488, 10 min. Potency, µM (top dose mostly 115 µM), inactives show at the highest dose activity, negative = inhibition, actives largely listed as inhibitors. hit rate 0.009% among 390,000. AID 504891; active means well fitted inhibition curve with a large enough effect in the polarisation, with a control signal flat, not every such curve was filed as active; inconclusive means small, poorly fitted or top-dose-only effect, or effect the other way, or a change in a side signal; inactive means no such curve, though single readings can be large or run the other way; the % refers to the polarisation; further: potency means the concentration at half of the fitted maximal effect; on the % scale 0 is the no-effect control and ±100 the full control effect
Target sequence (Q13526 whole entry, looked up): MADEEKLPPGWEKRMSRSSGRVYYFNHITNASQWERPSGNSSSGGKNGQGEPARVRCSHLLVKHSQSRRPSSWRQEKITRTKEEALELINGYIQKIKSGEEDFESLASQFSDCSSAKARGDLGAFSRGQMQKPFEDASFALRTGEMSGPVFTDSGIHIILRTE
gsp antag: antagonists of gsp mutant (McCune-Albright syndrome); Potency, µM (titrated, usually from 76.9 µM), for inactives: at the top dose activity change, negative = inhibition, most hits filed as inhibitors; hit rate 0.4% among 340,000; AID 624288; gsp-mutant cells, cAMP HTRF, 30 min; calls by dose curve; cell line not stated here;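 further: intracellular cAMP measured with PDE inhibitor Ro 20-1724 present during compound exposure; potency means the concentration at half of the fitted maximal effect; on the % scale 0 is the no-effect control and ±100 the full control effect; nearly all actives have a fitted effect of over 65% in size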
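Measurement of cellular cAMP by homogeneous time-resolved fluorescence following a 30 min compound exposure at 37C. The PDE inhibitor […] was present throughout; the assay buffer was DPBS with 0.05% BSA and 0.005% Tween 20.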
TCR activator: activates T cell receptor signaling | primary human leukocytes, anti-CD3, IL-2 HTRF, 48 h | Potency, µM (series often up to 9.22 µM), for inactives: at the top dose activation of IL-2 secretion, usual class: activators | 330,000 tested, under 10 active | AID 504894; active means well fitted activation curve with a large enough effect; inconclusive means small, poorly fitted or top-dose-only effect, or another doubt; inactive means no such curve, though single readings can be large or run the other way; further: % of control where 0% means no effect
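Primary human leukocytes incubated 48 hr with anti-CD3 beads plus compound, without co-stimulation. Secreted IL-2 measured by HTRF (europium cryptate/d2 anti-IL-2 pair, 320 nm excitation, 665 nm emission).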
gsp ag: agonists of gsp mutant (McCune-Albright syndrome); AID 624287; Potency, µM (series often up to 76.9 µM), for inactives: top-dose activation (cAMP increase), most hits filed as activators; hit rate 0.13% among 340,000; gsp mutant cells, cAMP HTRF, 30 min; active means well fitted activation curve with a large enough effect; inconclusive means small, poorly fitted or top-dose-only effect, or another doubt; inactive means no such curve, though single readings can be large or run the other way; cell line not stated here;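 further: phosphodiesterase inhibitor Ro 20-1724 added with compounds to block cAMP breakdown; potency means the concentration at half of the fitted maximal effect; nearly all actives have a fitted effect of over 60% in size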
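Cells stably selected in G418 were plated at 2000/well, grown 16-24 hr, then given compounds in DMSO with the PDE inhibitor […] (300 uM solution added) for 30 min at 37C; cAMP was read by HTRF.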
TSHR antag: human thyrotropin receptor antagonism | activity change, negative = inhibition, % at 11.5 µM | P16473 | hit rate 0.2% among 330,000 | TSHR-expressing cells, TSH-stimulated cAMP HTRF, 2 h; hits give low values | AID 504810;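 active means activity change below a set negative limit, meaning inhibition stronger than a set level, cut at about -70% in these data; inconclusive means activity change between two set negative limits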; further: on the % scale 0 is the no-effect control and ±100 the full control effect
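Read-out is FRET at 665 nm (cryptate excitation 337 nm) from a cryptate-tagged anti-cAMP antibody, competed by cell cAMP against cAMP-d2. Compounds are tested on freshly harvested TSHR cells challenged with 4nM TSH (EC80) for 2 hours at 37 deg C.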
Numbers without * were called inactive; u = inconclusive; x = not tested or not shown; [ ] = dose if it differs, or a comment. An excerpt weighted towards active compounds, which were near 0.63% of everything screened.

SMILES	Pin1 inhibitor	gsp antag	TCR activator	gsp ag	TSHR antag
O=C(NCCNC(=O)c1ccco1)c1ccc(F)cc1	1.5%	-41.8%	5.6%	20.9%[15.4 µM]	-1.6
Cc1ccc(-c2nnc(Nc3ccc4c(c3)OCO4)c3ccccc23)cc1S(N)(=O)=O	1.2%	28.2µM*	1.6%[46.1 µM]	-0.8%[15.4 µM]	-1.4
COCCNC(=O)CN1C(=O)/C(=C/c2ccccc2)Oc2ccc(C(C)(C)C)cc21	6.3%	28.2µM*	5.3%	13.5%	-4.4
Cc1ccc(CN(C)CC(=O)NC(C)c2ccccc2)cc1 (centres undefined)	0.9%	5.9%	9.4%	u	34.6
CCC(=O)NC1=C(Cl)C(=O)C(NC(=O)CC)=C(Cl)C1=O	-1.4%	u	11.4%	-48.0%	-85.9*
CCOc1ccccc1NC(=O)N1CCCn2nc(C)cc21	-4.1%	x	x	x	x
Cc1ccc(NC(=O)c2ccc(F)c(S(=O)(=O)N3CCOCC3)c2)cc1F	4.4%	35.5µM*	x	-46.0%	-8.1
CCCSc1nsc(NC(=O)Nc2ccc(F)cc2F)n1	-3.0%	-16.4%	x	-17.1%	-118.5*
COc1cc(NC(c2ccccc2)c2ccccc2)cc(OC)c1OC	-7.3%	11.2µM*	-3.7%	0.2%[15.4 µM]	11.3
COc1ccc(CNC(C)C(=O)Nc2ccc3ccccc3c2)cc1OC (centres undefined)	5.0%	11.2µM*	0.9%	-2.0%[15.4 µM]	4.3
COc1ccc(CC2=CC(=O)c3ccccc3C2=O)cc1	-3.1%	-1.9%	1.5%	10.9%	-83.2*
Nc1nonc1-n1nnc(C(=O)N/N=C/c2ccc(F)cc2)c1-c1ccc2c(c1)OCO2	-0.2%	-0.4%	-8.1%	30.7%	4.5
COc1ccc(C2C(C(=O)c3ccco3)=C(O)C(=O)N2Cc2cccnc2)cc1OC (centres undefined)	1.1%	3.9%	-2.8%	6.3%	31.2
COc1cccc(CNC(=O)COC(=O)/C(C#N)=C/c2ccc(N(C)C)cc2)c1	u	11.3%	-2.3%	25.1µM*	-5.4
O=C(Nc1nccs1)c1cc(-c2ccco2)nc2ccccc12	u	7.1%	-4.1%[46.1 µM]	18.8%	-7.2
O=C(CN1C(=O)CC(c2ccco2)Sc2ccccc21)NC1CCCCC1 (centres undefined)	-0.8%	50.1µM*	-3.8%	7.6%	-10.3
O=C1S/C(=C\c2cccs2)C(=O)N1c1ccc(O)cc1	-0.3%	-3.8%	0.4%	0.9%	-3.9
COc1cccc2cc(C(=O)C3=C(O)C(=O)N(Cc4ccco4)C3c3cccnc3)oc12 (centres undefined)	-10.0%	-2.0%	-5.0%	10µM*	1.2
CC(=O)Nc1nonc1NC(C)=O	2.4%	9.0%	-0.5%	15.1%	-2.3
CC(=O)NC(CSc1cc(C)nc2ccc(Br)cc12)C(=O)O (centres undefined)	0.1%	25.2%	-30.2%	2.82µM*	1.2
Cc1nc2cc(NC(=O)c3ccc(S(=O)(=O)N(C)c4ccccc4)cc3)ccc2o1	-2.2%	31.6µM*	-0.9%	1.8%[15.4 µM]	-41.3
CN(CCCS(=O)(=O)[O-])c1ccc(/C=C/c2ccc3ccccc3[n+]2C)cc1	-1.8%	-20.8%	11.6%	-18.4%	-7.8
Nc1nonc1-n1nnc(C(=O)N/N=C/c2cccc(Cl)c2)c1-c1cccs1	-1.2%	39.8µM*	-2.8%	-2.4%	-7.7
CCCC(=O)Nc1ccc2c(c1)c1ccccc1n2CC	0.0%	-1.6%	1.9%[46.1 µM]	2.0%	1.5
O=C(C1=C(O)C(=O)N(CCN2CCOCC2)C1c1cccc(F)c1)c1cc2ccccc2o1 (centres undefined)	6.7%	6.2%	-5.5%	7.08µM*	37.4
SMILES	Pin1 inhibitor	gsp antag	TCR activator	gsp ag	TSHR antag
Cc1cc(C2(c3ccc(O)c(C)c3)C(=O)Nc3ccccc32)ccc1O	0.6%	-3.7%	-30.6%	-28.2%	-5.4
CCc1nnc(NC(=O)c2ccc(S(=O)(=O)N(CC)Cc3ccccc3)cc2)o1	-1.5%	u	1.6%	-39.0%	42.6
COc1ccc(NC(=O)/C(C#N)=C\c2ccc(-c3cc(C(=O)O)ccc3C)o2)cc1	u	44.7µM*	-3.7%	-24.1%	-19.2
COc1ccc(OC)c(NC(=O)COC(=O)CNC(=O)c2ccc(OC)c(OC)c2)c1	u	-4.9%	3.1%	1.0%	0.1
Cn1cc(/C=C2\SC(=O)N(c3ccc(O)cc3)C2=O)c2ccccc21	37.2%	31.6µM*	-1.9%	0.1%	-3.6
COC(=O)c1c(NC(=O)C(C)C)sc2c1C(C(=O)OC)CC2 (centres undefined)	-1.2%	-3.4%	-6.7%[46.1 µM]	-17.3%	-1.4
O=S(=O)(Nc1nc2ccccc2nc1NCc1ccco1)c1ccc(Cl)cc1	3.5%	-23.1%	-0.1%	u	-15.9
